# In PubChem BioAssay:
# Values joined by “and” are separate entries in the source; they are usually repeats but may differ in a detail not shown here. Equal entries are not always repeated. Active and inactive are the calls of the source.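 Rule for the calls, unless noted: active = compounds whose cell count with miR-34 switched on is under 0.7 times the count with it off; inactive = the rest.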
# How the values were obtained:
# [1] = Wnt pathway potentiators raising nuclear beta-catenin – imaging, WNT3A-conditioned medium, mouse C2C12, NPC library, primary screen (AID 1117326; in the data active = nuclear beta-catenin stimulation mostly above about 4.2%, no sharp cut-off; inactive = mostly below about 10%); conditions: stronger effect = higher value
# [2] = stimulators of insulin release from INS-1E, primary screen, cell-based, 5 mM glucose, NPC library (AID 1117329;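 active = compound raises insulin release from rat beta cells at 5 mM glucose, no numeric limit stated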); conditions: rat INS-1E insulin secretion, at 10 µM, stronger effect = higher value
# [3] = growth inhibition of GSK3B-pretreated HCT116 cells – cell-based, CellTiter-Glo, 0.2 to 20 µM (AID 1117336;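 active = compounds lowering colon cancer cell viability after pretreatment blocking the GSK3B kinase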); conditions: HCT116 viability after GSK3B inhibitor, at 20 µM, stronger effect = higher value
# [4] = inhibition of endothelial tube formation, primary screen, imaging, VEGF stimulated, CD31 staining, tube area, NPC library (AID 1117340;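 active = compound that reduces growth-factor-driven endothelial tube area in a mixed cell culture, no cutoff stated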); conditions: VEGF-stimulated ADSC/ECFC co-culture, at 10 µM, stronger effect = higher value
# [5] = GLP1 release stimulators, primary, NCI-H716, NPC library (AID 1117341;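 active = compound raises GLP1 secretion from the human gut endocrine cells, with no numeric limit stated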); conditions: NCI-H716 cells, at 10 µM, stronger effect = higher value
# [6] = HCT116 colon cancer cell growth inhibition, primary screen, CellTiter-Glo luminescence, NPC library (AID 1117342;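 active = compounds that lower survival of HCT116 colon cancer cells in the luminescence readout, no numeric limit stated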); conditions: at 20 µM (top of the series)
# [7] = reduced SW480 viability measured with CellTiter-Glo, NPC library, primary (AID 1117343;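 active = compounds that lower viability of the colon cancer cells in the luminescence readout, with no numeric limit stated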); conditions: CellTiter-Glo luminescence; at 20 µM (top of the series)
# [8] = NPC library primary testing for decreased DLD-1 cell viability via CellTiter-Glo (AID 1117346;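 active = compounds that lower survival of DLD-1 colon cancer cells in the luminescence readout, no cutoff given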); conditions: DLD-1 viability, CellTiter-Glo luminescence; at 20 µM (top of the series)
# [9] = EMT-state selective cytotoxicity in co-culture – imaging, PC-3E GFP, TEM4-18 mCherry, primary screen (AID 1345086;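 active = compounds killing one labelled cell type while sparing the other, by normalised counts and ratio limits, not self-fluorescent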;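 for all read-outs here: cells exposed to compound for 72 h before imaging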;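 for red/green cell ratio (normalised): normalised mesenchymal count divided by normalised epithelial count so high means epithelial killing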); conditions: PC-3E GFP / TEM4-18 mCherry co-culture, imaging cell counts, at 1 µM; for red/green cell ratio (normalised): actives lie on both sides
# [10] = yeast 75Q aggregation reduction – 75Q-TubU reporter (AID 1593); conditions: Yeast 75Q polyglutamine aggregation reporter
# [11] = blockers of cytochrome c efflux from mitochondria – biochemical, purified mitochondria (AID 1603); conditions: stronger effect = lower value;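 note: mouse liver mitochondria challenged with calcium chloride; signal normalized to the plate average as 100%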
# [12] = polyglutamine aggregate formation blockers (AID 1604); conditions: polyglutamine-induced protein aggregation inhibition assay; stronger effect = higher value; tested at 2.5 µM
# [13] = P. berghei load reduction in hepatocytes – cell-based, HepG2, luciferase luminescence, HepG2 viability, primary screen (AID 624349; in the data active = parasite load remaining mostly below about 12%, no sharp cut-off; inactive = mostly above about 10%;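 note: 100% = mean of DMSO negative control wells on the same plate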); conditions: P. berghei liver stage in HepG2, luciferase luminescence, concentration not given here; parasite load remaining: stronger effect = lower value; viability: measured here: HepG2 viability without parasites
# [14] = tested on: Aerobactin synthetase IucA (Klebsiella pneumoniae hvKP1); assay: IucA enzyme inhibition, primary screen, biochemical, Spectrum library (AID 1346200; call rule not given here;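 note: 100% = wells without compound and 0% = wells lacking enzyme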); conditions: malachite green pyrophosphate, A620, at 8 µM, stronger effect = lower value
# [15] = viability loss with induced miR-34 in A549 – imaging, A549 dox-inducible miR-34, nuclei and caspase counts, primary screen (AID 1347080); conditions: A549 miR-34 inducible, Hoechst nuclei count, 48 h
# [16] = biological target: NAD(+) hydrolase SARM1 (Homo sapiens) (UniProt Q6SZW1); assay: blocking NAD cleavage by SARM1 SAM-TIR – cell lysate, NAD-Glo luminescence (AID 1508614;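 active = compound whose remaining NAD level is above about 45 nM, limit read from the data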;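 note: higher remaining NAD means stronger inhibition of SARM1 NADase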); conditions: SAM-TIR HEK293T lysate NADase, at 1 µM, stronger effect = higher value
# [17] = biological target: Mitogen-activated protein kinase 7 (Homo sapiens) (UniProt Q13164); assay: Gal4-ERK5 driven luciferase induction – cell-based, HTS, primary screen (AID 1508626;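 active = luciferase signal above three times the same-plate solvent-only control wells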;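 note: luciferase driven by Gal4-ERK5 fusion binding five Gal4 sites before minimal TATA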); conditions: HeLa Gal4-ERK5 transactivation, 18 h, at 5 µM, stronger effect = higher value
# [18] = MELAS cybrid and Rieske KO viability enhancers – cell-based, MELAS cybrids, Rieske KO mouse fibroblasts, CellTiter-Glo, primary screen (AID 1508586;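 active = mean z-score across replicates of 1.96 or higher in either the MELAS or the Rieske mutant cell line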;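 note: z relative to plate mean and SD of compound and empty wells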); conditions: low glucose
# [19] = galactose survival enhancers in mitochondrial complex I cybrids – cell-based, galactose medium, ATP luminescence, primary screen (AID 1645843;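 active = z-score of at least 1.8 in each of two replicates, scored against plate mean and spread of sample wells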;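 note: positive z means more ATP and so rescue of galactose-driven cybrid death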); conditions: complex I mutant cybrid cells, 72 h, stronger effect = higher value
# [20] = measured here: epithelial PC-3E GFP cell survival
# [21] = measured here: mesenchymal TEM4-18 mCherry cell survival
# [22] = measured here: relative caspase fold change +Dox/-Dox
# [23] = measured here: total cells with miR-34 induction, stronger effect = lower value
# [24] = measured here: total cells without miR-34 induction
# [25] = MELAS cybrid survival, CellTiter-Glo 48 h, stronger effect = higher value
# [26] = Rieske KO mouse fibroblast survival, CellTiter-Glo 72 h
# Chain of NAD(+) hydrolase SARM1 (Homo sapiens) (Q6SZW1 whole entry, looked up, the tested form may be a part): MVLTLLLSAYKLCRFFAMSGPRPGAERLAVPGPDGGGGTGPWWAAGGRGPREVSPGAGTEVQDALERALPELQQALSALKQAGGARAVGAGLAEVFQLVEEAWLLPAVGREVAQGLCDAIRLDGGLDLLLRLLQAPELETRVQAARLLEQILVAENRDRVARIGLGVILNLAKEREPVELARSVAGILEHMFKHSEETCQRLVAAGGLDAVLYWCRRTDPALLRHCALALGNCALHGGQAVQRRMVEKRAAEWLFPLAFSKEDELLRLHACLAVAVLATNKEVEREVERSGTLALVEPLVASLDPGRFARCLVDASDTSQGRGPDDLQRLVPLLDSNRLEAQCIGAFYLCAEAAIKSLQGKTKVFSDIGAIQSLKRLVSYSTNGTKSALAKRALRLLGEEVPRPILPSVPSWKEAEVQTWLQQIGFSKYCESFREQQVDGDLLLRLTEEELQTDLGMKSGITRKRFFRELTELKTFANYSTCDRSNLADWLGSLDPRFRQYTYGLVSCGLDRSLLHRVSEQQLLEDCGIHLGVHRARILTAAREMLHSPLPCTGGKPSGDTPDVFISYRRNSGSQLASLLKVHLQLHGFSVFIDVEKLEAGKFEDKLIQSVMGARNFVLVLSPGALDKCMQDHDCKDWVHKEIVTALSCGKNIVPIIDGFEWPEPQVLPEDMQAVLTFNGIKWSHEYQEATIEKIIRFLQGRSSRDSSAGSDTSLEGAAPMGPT
# Chain of Mitogen-activated protein kinase 7 (Homo sapiens) (Q13164 whole entry, looked up, the tested form may be a part): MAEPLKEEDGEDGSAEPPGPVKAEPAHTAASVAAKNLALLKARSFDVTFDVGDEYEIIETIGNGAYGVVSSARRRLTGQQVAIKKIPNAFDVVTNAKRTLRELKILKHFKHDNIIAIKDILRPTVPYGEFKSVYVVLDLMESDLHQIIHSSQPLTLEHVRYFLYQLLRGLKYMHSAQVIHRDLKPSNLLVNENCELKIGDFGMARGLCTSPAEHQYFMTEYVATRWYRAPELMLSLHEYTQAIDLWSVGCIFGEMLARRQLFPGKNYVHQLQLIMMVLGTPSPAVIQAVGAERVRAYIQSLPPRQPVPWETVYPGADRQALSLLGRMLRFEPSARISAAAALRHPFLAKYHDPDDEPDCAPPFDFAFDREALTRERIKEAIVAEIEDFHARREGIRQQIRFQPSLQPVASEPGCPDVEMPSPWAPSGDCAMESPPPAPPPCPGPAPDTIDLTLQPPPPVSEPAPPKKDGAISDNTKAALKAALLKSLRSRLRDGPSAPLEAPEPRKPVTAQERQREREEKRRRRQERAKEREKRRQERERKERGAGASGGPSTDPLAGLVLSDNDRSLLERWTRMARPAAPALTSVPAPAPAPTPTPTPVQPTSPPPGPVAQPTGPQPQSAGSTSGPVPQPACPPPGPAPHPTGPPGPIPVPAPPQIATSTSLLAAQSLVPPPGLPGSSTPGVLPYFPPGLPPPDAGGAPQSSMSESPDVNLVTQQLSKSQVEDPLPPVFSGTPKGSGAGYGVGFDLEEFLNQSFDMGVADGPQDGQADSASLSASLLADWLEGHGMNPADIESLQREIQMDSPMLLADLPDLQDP
smiles,measurement,setting,value
c1ccc(N2CCNCC2)cc1,nuclear beta-catenin stimulation,[1]; at 10 µM,0.1% (inactive)
same,nuclear beta-catenin stimulation,"[1]; stimulation, at 2 µM",-0.6%
same,insulin secretion stimulation,[2],3.1% (inactive)
same,viability decrease,[3],3.7% (inactive)
same,tube area decrease,[4],-2.6% (inactive)
same,GLP1 secretion stimulation,[5],-0.5% (inactive)
same,inhibition of viability,[6],10.5% (inactive)
same,viability decrease (inhibition),[7],0.3% (inactive)
same,viability decrease (inhibition),[8],-5.9% (inactive)
same,red/green cell ratio (normalised),[9],1.17 (inactive)
same,normalised cell number,[9]; [20],0.95
same,normalised cell number,[9]; [21],1.12
Oc1cccc2cccnc12,score,[10],0.03
same,cytochrome c release ratio,[11],0.94
same,inhibition of aggregation,[12],83.3%
same,parasite load remaining,[13],64.5% (inactive) and 25.4% (inactive)
same,viability,[13],53.5% and 57.1%
same,nuclear beta-catenin stimulation,[1]; at 10 µM,6.4% (inactive)
same,nuclear beta-catenin stimulation,"[1]; stimulation, at 2 µM",0.8%
same,insulin secretion stimulation,[2],-1% (inactive)
same,viability decrease,[3],-3.1% (inactive)
same,tube area decrease,[4],-4.7% (inactive)
same,GLP1 secretion stimulation,[5],81.5% (active)
same,inhibition of viability,[6],8.1% (inactive)
same,viability decrease (inhibition),[7],68.4% (active)
same,viability decrease (inhibition),[8],53.9% (active)
same,red/green cell ratio (normalised),[9],1.03 (inactive)
same,normalised cell number,[9]; [20],0.9
same,normalised cell number,[9]; [21],0.93
same,activity remaining,[14],111% (inactive)
same,fold change,[15]; stronger effect = lower value,0.857 (inactive)
same,fold change,[15]; [22],0.864
same,cell count,[15]; [23],8140
same,cell count,[15]; [24],9500
same,remaining NAD,[16],10 nM (inactive)
CCCC(C)C1(CC)C(=O)N=C(S)NC1=O (stereo unspecified),score,[10],1.17
same,cytochrome c release ratio,[11],1.02
same,inhibition of aggregation,[12],30.6%
same,parasite load remaining,[13],29.3% (inactive)
same,viability,[13],123%
same,nuclear beta-catenin stimulation,[1]; at 10 µM,0.1% (inactive)
same,nuclear beta-catenin stimulation,"[1]; stimulation, at 2 µM",-0.3%
same,insulin secretion stimulation,[2],-0.2% (inactive)
same,viability decrease,[3],-5.2% (inactive)
same,tube area decrease,[4],-13.6% (inactive)
same,GLP1 secretion stimulation,[5],0.9% (inactive)
same,inhibition of viability,[6],-4.4% (inactive)
same,viability decrease (inhibition),[7],95.4% (active)
same,viability decrease (inhibition),[8],3.85% (inactive)
same,red/green cell ratio (normalised),[9],1.19 (inactive)
same,normalised cell number,[9]; [20],1.01
same,normalised cell number,[9]; [21],1.21
same,activity remaining,[14],91.6% (inactive)
same,fold change,[15]; stronger effect = lower value,0.92 (inactive)
same,fold change,[15]; [22],4.02
same,cell count,[15]; [23],10900
same,cell count,[15]; [24],11900
same,remaining NAD,[16],10 nM (inactive)
same,luciferase signal,[17],60 AU (inactive)
Cn1c(CCCC(=O)O)nc2cc(N(CCCl)CCCl)ccc21,nuclear beta-catenin stimulation,[1]; at 10 µM,3% (inactive)
same,nuclear beta-catenin stimulation,"[1]; stimulation, at 2 µM",0.9%
same,insulin secretion stimulation,[2],0.9% (inactive)
same,viability decrease,[3],-12.4% (inactive)
same,tube area decrease,[4],44.6% (active)
same,GLP1 secretion stimulation,[5],-0.7% (inactive)
same,inhibition of viability,[6],6.5% (inactive)
same,viability decrease (inhibition),[7],18.4% (inactive)
same,viability decrease (inhibition),[8],-5.7% (inactive)
same,fold change,[15]; stronger effect = lower value,1.1 (inactive) and 0.89 (inactive)
same,fold change,[15]; [22],0.645 and 1.16
same,cell count,[15]; [23],8630 and 6450
same,cell count,[15]; [24],7880 and 7250
same,z-score,[18]; [25],-0.517 (inactive)
same,z-score,[18]; [26],-0.135
same,z-score,[19],0.31 (inactive)
N#CC(C#N)=Cc1ccc(O)c(O)c1,nuclear beta-catenin stimulation,[1]; at 10 µM,3.9% (inactive)
same,nuclear beta-catenin stimulation,"[1]; stimulation, at 2 µM",3.3%
same,insulin secretion stimulation,[2],0.65% (inactive)
same,viability decrease,[3],86.7% (active)
same,tube area decrease,[4],17.4% (inactive)
same,GLP1 secretion stimulation,[5],-2.9% (inactive)
same,inhibition of viability,[6],55.1% (active)
same,viability decrease (inhibition),[7],62.8% (active)
same,viability decrease (inhibition),[8],48.5% (inactive)
same,fold change,[15]; stronger effect = lower value,1.02 (inactive) and 0.942 (inactive) and 0.96 (inactive)
same,fold change,[15]; [22],1.77 and 0.329 and 1.5
same,cell count,[15]; [23],8900 and 8210 and 9690
same,cell count,[15]; [24],8760 and 8720 and 10100
same,z-score,[18]; [25],-0.508 (inactive)
same,z-score,[18]; [26],-0.257
same,z-score,[19],-0.735 (inactive) and -0.66 (inactive)
